HTT-AS act: activators of huntingtin-antisense promoter activity | HEK293 HTT-AS promoter firefly luciferase reporter, 24 h; response scale: percent change from vehicle, -100% = no light | Potency, µM (highest dose often 57.5 µM), inactives show top-dose activity change, positive = activation, actives largely listed as activators | 48,000 compounds, 0.24% hits | AID 1508624; also: potency is read from the fitted curve at half-maximal effect; nearly all actives have a fitted effect of over 55% in size
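Firefly luciferase signal from promoter-reporter HEK293 cells was scaled between vehicle (0%) and zero RLU (-100%). Compounds were tested at final concentrations of up to 57.5 uM over 24 h at 37 degrees C. PTC124 at 50 uM final served as control inhibitor.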
HTT promoter inh: inhibits huntingtin promoter activity. HEK293 HTT promoter firefly luciferase reporter, 24 h. Potency, µM (series often up to 57.5 µM), for inactives: at the top dose activity change, negative = inhibition, most hits filed as inhibitors. 48,000 compounds, 0.93% hits; also: potency is read from the fitted curve at half-maximal effect; nearly all actives have a fitted effect of over 50% in size
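HEK293 luciferase promoter-reporter cells (2,500/well) plated 24 h, then compounds added at up to 57.5 uM final for 24 h at 37 °C. Firefly luminescence by Dual-Glo, normalized to vehicle (0%) and zero RLU (-100%).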
GPR32 ag: agonists of human resolvin D1 receptor DRV1 (GPR32) | O75388 | CHO-K1 GPR32 beta-arrestin PathHunter luminescence, 90 min; zero percent set by DMSO-only wells | activation, % at 76.9 µM | 48,000 compounds, 2.5% hits;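 active = activation of at least 60% and not above a set upper limit, about 1 call in 100 departs from these limits; inconclusive = activation of 40% to 60%, or above that upper limit; inactive = activation under 40%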; also: 0% is about no effect
Target sequence (O75388 whole entry, looked up): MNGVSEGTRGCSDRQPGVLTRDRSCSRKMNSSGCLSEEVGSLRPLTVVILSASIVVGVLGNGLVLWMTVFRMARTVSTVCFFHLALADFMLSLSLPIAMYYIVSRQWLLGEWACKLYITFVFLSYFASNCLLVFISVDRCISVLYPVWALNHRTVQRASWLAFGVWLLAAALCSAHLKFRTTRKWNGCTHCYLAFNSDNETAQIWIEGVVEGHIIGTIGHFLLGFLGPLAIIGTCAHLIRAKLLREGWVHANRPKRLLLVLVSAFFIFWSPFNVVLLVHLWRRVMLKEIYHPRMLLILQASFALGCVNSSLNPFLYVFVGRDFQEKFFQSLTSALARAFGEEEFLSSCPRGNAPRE
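Using DMSO wells as EC0, agonist-induced signal was taken as chemiluminescence from beta-Gal reconstituted upon beta-arrestin recruitment to GPR32 in CHO-K1 cells after 90 min compound treatment.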
Active calls of the source: *; u = inconclusive; x = not tested or not shown; [ ] = dose if it differs, or a comment. Hits are enriched below; roughly 3.7% of the tested compounds scored in any of these assays. Unless noted, calls follow the shape of the dose curve; as a rule, active = well fitted curve in the direction sought with a large enough effect; inconclusive = small, poorly fitted or top-dose-only effect, or another doubt; inactive = no such curve, though single readings can be large; an effect the other way counts as inactive or inconclusive.

SMILES	HTT-AS act	HTT promoter inh	GPR32 ag
Cc1ccccc1-n1c(Cn2cnc3c(N)ncnc32)nc2cccc(C)c2c1=O	-30.3%	u	x
C[C@@H]1CC[C@H]2[C@@H](C)C(=O)O[C@@H]3O[C@@]4(C)CC[C@H]1[C@]32OO4	-15.0%	-16.3%	x
C[C@]12CC[C@@H]3[C@@H](CCC4=CC(=O)CC[C@@H]43)[C@@H]1CC[C@@H]2OC(=O)CCc1ccccc1	-2.7%	3.0%	x
Fc1cc(Br)ccc1CBr	-1.0%	12.3%	-10.8
C[C@]12CCC(=O)C=C1CC[C@@H]1[C@@H]2CC[C@]2(C)C(=O)CC[C@@H]12	-15.3%	4.6%	48.8
Nc1c(C(=O)Nc2ccc(Cl)cc2)sc2nc3c(cc12)N1CCC3CC1	-13.0%	u	76.8*
CCOC(C(=O)OCCN(C)C)(c1ccccc1)c1ccccc1	-12.1%	-6.7%	-8.8
CCOC(=O)C1(c2ccccc2)CCN(CCc2ccc(N)cc2)CC1	-8.1%	-5.8%	5.2
O=c1c2ccccc2nc(/C=C/c2cccc3ccccc23)n1-c1ccccc1Cl	-10.6%	28.2µM*	14.0
COc1ccc(NC(=O)CCc2nc(C3=CCN(Cc4cccc(Cl)c4)CC3)no2)c(OC)c1	-25.9%	u	27.2
Cc1cccc(CN2CC=C(c3noc(CCC(=O)Nc4ccc(C)c(F)c4)n3)CC2)c1	-16.6%	-16.8%	93.6*
C[C@@H]1CC[C@@]2(OC1)O[C@H]1C[C@H]3[C@@H]4CC=C5C[C@@H](O[C@@H]6O[C@H](CO)[C@@H](O[C@@H]7O[C@@H](C)[C@H](O)[C@@H](O)[C@@H]7O)[C@H](O)[C@@H]6O[C@@H]6O[C@@H](C)[C@H](O)[C@@H](O)[C@@H]6O)CC[C@]5(C)[C@@H]4CC[C@]3(C)[C@@H]1[C@H]2C	-15.4%	-5.6%	x
CCc1ccc(-n2nc(C)c3c2NC(=O)CSC3c2ccc(OC)cc2OC)cc1 (configuration not stated)	-37.3%	22.4µM*	1.0
CC(=CCCC1=CCC(C2=CC(=O)OC2O)OC1O)CCC1=C(C)CCCC1(C)C (configuration not stated)	-15.5%	-11.4%	x
CCC(COC(=O)c1cc(OC)c(OC)c(OC)c1)(c1ccccc1)N(C)C (configuration not stated)	-7.2%	4.7%	97.2*
Cc1ccccc1-n1c(/C=C/c2ccccc2F)nc2ccccc2c1=O	-37.6%	u	-19.6
C[C@]12CC[C@H](O)CC1=CC[C@@H]1[C@@H]2CC[C@]2(C)C(=O)CC[C@@H]12	-14.5%	-4.3%	72.8*
Cc1c(N)nc([C@H](CC(N)=O)NC[C@@H](N)C(N)=O)nc1C(=O)N[C@H](C(=O)N[C@@H](C)[C@H](O)[C@@H](C)C(=O)N[C@@H](C(=O)NCCc1nc(-c2nc(C(=O)NCCC[S+](C)C)cs2)cs1)[C@@H](C)O)C(O[C@H]1O[C@H](CO)[C@H](O)[C@@H](O)[C@@H]1O[C@H]1O[C@H](CO)[C@@H](O)[C@H](OC(N)=O)[C@H]1O)c1cnc[nH]1 (some centres not stated)	-32.3%	-14.5%	x
COc1ccc(NC(=O)c2sc3nc4c(cc3c2N)N2CCC4CC2)cc1OC	-4.5%	-30.4%	45.2
C[C@@H]1[C@@H](C(=O)C[C@H]2O[C@@H]3O[C@]4(C)CC[C@@H]5[C@H](C)CC[C@@H]([C@H]2C)[C@@]35OO4)O[C@@H]2O[C@]3(C)CC[C@H]4[C@H](C)CC[C@@H]1[C@@]24OO3	-19.0%	u	x
CC(C)(C)c1cc(C=C(C#N)C#N)cc(Br)c1O	-87.4%	u	x
C[C@]12CC[C@H]3[C@@H](CCC4=CC(=O)CC[C@@H]43)[C@@H]1CC[C@@H]2OC(=O)CCc1ccco1	-6.3%	0.7%	118.6*
COC[C@H]1OC(=O)c2coc3c2[C@@]1(C)C1=C(C3=O)[C@@H]2CC[C@H](O)[C@@]2(C)C[C@@H]1OC(C)=O	-39.1%	u	x
CC(C)=CC1C(C(=O)OCc2cccc(Oc3ccccc3)c2)C1(C)C (configuration not stated)	1.0%	2.3%	0.0
CC(O)(CS(=O)(=O)c1ccc(F)cc1)C(=O)Nc1ccc(C#N)c(C(F)(F)F)c1 (configuration not stated)	-31.5%	u	8.2
SMILES	HTT-AS act	HTT promoter inh	GPR32 ag
CCOP(=O)(OCC)C(C)NC(=O)N(CCCl)N=O (configuration not stated)	-4.7%	7.4%	x
CC(C)[C@]12O[C@@H]1[C@@H]1O[C@]13[C@]1(O[C@H]1C[C@@H]1C4=C(CC[C@@]13C)C(=O)OC4)[C@H]2O	u	-37.7%	x
FC(F)(F)c1cccc(C2=CCN(CCc3ccc4ccccc4c3)CC2)c1	-7.7%	-4.5%	99.8*
Nc1c(C(=O)Nc2ccc(Cl)c(C(F)(F)F)c2)sc2nc3c(cc12)N1CCC3CC1	-72.3%	u	u
CC1=C2C[C@@H]3[C@@H](CC=C4C[C@@H](O)CC[C@@]43C)[C@@H]2CC[C@]12O[C@H]1C[C@H](C)CN[C@H]1[C@H]2C	-5.7%	9.3%	x
C[C@]12Cc3nonc3C[C@@H]1CC[C@@H]1[C@@H]2CC[C@@]2(C)[C@H]1CC[C@]2(C)O	-32.4%	-27.4%	65.4*
N#Cc1cc2c(nc1SCC(=O)Nc1ccc(C(F)(F)F)cc1)C1CCN2CC1	-43.1%	14.1µM*	20.7
CC(C)(O)C=CC(=O)[C@](C)(O)[C@H]1[C@H](O)C[C@]2(C)[C@@H]3CC=C4[C@@H](C=C(O)C(=O)C4(C)C)[C@]3(C)C(=O)C[C@@]12C	-82.0%	u	x
CCc1ccc(-n2nc(C)c3c2NC(=O)CSC3c2ccccc2C)cc1 (configuration not stated)	-36.7%	u	16.5
N#Cc1cc2c(nc1SCC(=O)Nc1ccc(Cl)c(C(F)(F)F)c1)C1CCN2CC1	-62.8%	15.8µM*	-5.4
COc1ccc(NC(=O)CCc2nc(C3=CCN(Cc4cccc(Cl)c4)CC3)no2)cc1OC	-25.5%	u	93.8*
C[C@]12CCC(=O)C=C1CC[C@@H]1[C@H]3CC[C@](C)(O)[C@@]3(C)CC[C@@H]12	-33.0%[116 µM]	u	106.4*
COC1=CC(C)=C[C@@H](C)[C@@H](O)[C@@H](C)CC(C)=CC=C[C@H](OC)[C@H]([C@@H](C)[C@@H](O)[C@H](C)[C@@]2(O)C[C@@H](O)[C@H](C)[C@@H](C(C)C)O2)OC1=O	-27.8%	u	x
CC(Cc1ccccc1)NCCCCl (configuration not stated)	-1.7%	-2.3%	-55.4
C[C@]12Cc3cn[nH]c3C[C@@H]1CC[C@@H]1[C@H]2CC[C@@]2(C)[C@H]1CC[C@]2(C)O	-8.7%	-4.3%	x
N#C[C@H](O[C@@H]1O[C@H](CO[C@@H]2O[C@H](CO)[C@H](O)[C@H](O)[C@H]2O)[C@H](O)[C@H](O)[C@H]1O)c1ccccc1	-30.4%	u	x
C=CCC1=C(C)C(OC(=O)C2C(C=C(C)C)C2(C)C)CC1=O (configuration not stated)	-19.6%[116 µM]	-17.3%[116 µM]	73.6*
